Hits are enriched below; roughly 2.8% of the tested compounds scored in any of these assays.
PAFAH2 inh – PAFAH2 (human) inhibition. inhibition, % at 3.39 µM. hit rate 0.99% among 340,000. Q99487. AID 492956. recombinant PAFAH2, FP-rhodamine activity probe, fluorescence polarization;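 active = inhibition above the mean over all tested compounds plus 3 SD, cut at about 30% in these data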;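 also: inhibitors block probe labeling of enzyme so polarization drops; 0% = enzyme with DMSO and 100% = wells lacking PAFAH2 protein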
PME-1 primary – blocks human protein phosphatase methylesterase 1. inhibition, % at 5.9 µM. AID 2130. recombinant PME-1, FP-Rh probe fluorescence polarization. Q9Y570. hit rate 0.53% among 320,000;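 active = inhibition above the campaign mean of all compounds plus 3 SD, cut at about 26% in these data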;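 also: competitive labeling of PME-1 active site by serine hydrolase directed probe; 0% = PME-1 with DMSO and 100% = wells lacking PME-1 enzyme; inhibitors block probe labeling so polarization falls and inhibition rises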
pPAFAH inh – inhibitors of human plasma PAF acetylhydrolase (pPAFAH) | Q13093 | recombinant pPAFAH, FP-rhodamine probe fluorescence polarization | inhibition, % at 3.39 µM | hit rate 1.5% among 330,000 | AID 463082;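 active = inhibition above the mean inhibition across the screen plus 3 SD, cut at about 25% in these data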;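 also: inhibitors block binding of the rhodamine activity-based probe so polarization drops; 0% = enzyme with DMSO and 100% = wells lacking pPAFAH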
PAFAH1B2 FP inh – blocks human PAF acetylhydrolase 1b catalytic subunit 2 | P68402 | recombinant PAFAH1B2, FP-rhodamine activity probe, fluorescence polarization | hit rate 1.2% among 340,000 | inhibition, % at 3.39 µM;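 active = inhibition above the mean of all tested compounds plus 3 SD, cut at about 24% in these data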;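 also: 0% = enzyme with DMSO and 100% = wells lacking PAFAH1B2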
Target sequence (P68402 whole entry, looked up): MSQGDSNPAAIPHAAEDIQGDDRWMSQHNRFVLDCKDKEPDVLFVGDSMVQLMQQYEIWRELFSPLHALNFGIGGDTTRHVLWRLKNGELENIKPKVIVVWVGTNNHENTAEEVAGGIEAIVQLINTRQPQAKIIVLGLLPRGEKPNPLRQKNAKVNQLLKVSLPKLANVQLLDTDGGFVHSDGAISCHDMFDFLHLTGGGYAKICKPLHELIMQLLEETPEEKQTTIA
Fam108B inh – counter-screen for RBBP9 inhibitors: inhibitors of mouse Fam108B; recombinant Fam108B, FP-Rh probe fluorescence polarization; inhibition, % at 9.51 µM; hit rate 0.33% among 300,000; AID 1947;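 active = inhibition above the screen mean inhibition plus 3 SD, computed separately per campaign, cut at about 18% in these data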;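 also: inhibitors lower polarization as less probe binds the enzyme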
PAFAH1B3 inh – blocks human PAF acetylhydrolase 1B catalytic subunit 3; recombinant PAFAH1B3, FP-rhodamine probe, fluorescence polarization; hit rate 0.28% among 340,000; inhibition, % at 3.39 µM; Q15102;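 active = inhibition above the screen-wide average of all tested compounds plus 3 SD, cut at about 25% in these data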;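 also: 0% = enzyme with DMSO only and 100% = wells lacking PAFAH1B3 protein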
Target sequence (Q15102 whole entry, looked up): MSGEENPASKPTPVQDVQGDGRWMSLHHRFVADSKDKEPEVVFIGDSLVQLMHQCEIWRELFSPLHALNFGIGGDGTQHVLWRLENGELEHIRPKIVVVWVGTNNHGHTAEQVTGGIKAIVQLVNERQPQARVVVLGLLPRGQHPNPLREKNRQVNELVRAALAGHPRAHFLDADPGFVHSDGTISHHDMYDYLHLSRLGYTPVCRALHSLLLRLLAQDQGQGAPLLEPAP
An asterisk follows results filed as active; . = no result given.

SMILES	PAFAH2 inh	PME-1 primary	pPAFAH inh	PAFAH1B2 FP inh	Fam108B inh	PAFAH1B3 inh
CN(c1ccccc1)S(=O)(=O)c1cccc(NS(=O)(=O)c2cccc(C(=O)O)c2)c1	1.6	2.2	1.6	15.7	.	3.3
C#Cc1ccc(CN2CCN(CCCc3ccccc3)C(CCO)C2)cc1 (centres undefined)	2.0	-2.1	1.4	-0.2	1.2	-6.2
O=C(CSc1ccc(F)cc1)NCCSc1ccccc1	3.7	3.2	5.6	28.3*	-2.7	12.0
CC(C)N1CC=C2C(C#N)=C(N)C(C#N)(C#N)[C@H](c3ccoc3)[C@H]2C1	.	14.6	28.6*	.	5.4	.
CC1=NN(c2ccc(C)c(C)c2)C(=O)/C1=C\C=C\c1ccc([N+](=O)[O-])o1	4.5	-1.2	25.4*	-2.8	-0.9	2.2
Cc1cc(C(=O)OCC(=O)Nc2sc3c(c2C#N)CCC(C)C3)c2ccccc2n1 (centres undefined)	0.5	9.4	24.6*	-1.0	0.8	1.2
Cc1cc(C)c2nc(NNC(=O)c3ccc(S(=O)(=O)N4CCCCC4)cc3)sc2c1	13.3	6.6	21.4	4.5	13.5	16.7
C[C@H]1CCC[C@]2(C)C[C@H]3OC(=O)C(CN4CCCCCC4)[C@H]3C=C12 (some centres undefined)	18.9	2.1	7.0	30.4*	1.9	1.6
CCOc1ncccc1C(=O)OCC(=O)NC1CCCCC1	79.4*	.	30.9*	2.9	.	8.3
N#Cc1cccnc1N1CCN(C(=O)c2cccc3c2C(=O)c2ccc(-c4ccc(F)cc4OCc4ccccc4)cc2S3(=O)=O)CC1	-3.8	.	23.9	8.7	.	4.3
CCCS(=O)(=O)N1CCN(S(=O)(=O)c2ccc(F)cc2)CC1	-7.0	1.6	-0.7	4.2	4.5	5.3
CCn1c(SCC(=O)N2CCCCC2C)nc2c1c(=O)n(C)c(=O)n2C (centres undefined)	-6.0	-1.7	-1.4	0.4	1.4	-3.3
O=c1cc(CSc2nnc(COc3ccccc3Cl)o2)nc2sccn12	3.3	7.0	-4.0	6.4	6.3	2.6
O=C(Cc1cccs1)NNC(=S)NCc1ccc(Cl)cc1	-4.7	3.0	2.0	55.1*	2.4	6.0
CCOc1ncccc1C(=O)OCC(=O)Nc1ccc(-c2nc3ccc(C)cc3s2)cc1	17.6	-5.3	24.6*	0.1	-8.3	-3.0
CCOC(=O)c1cc(C)sc1NC(=O)CN1CCN(C(=O)C2CCCO2)CC1 (centres undefined)	-3.9	4.6	27.3*	2.5	-0.2	-0.8
O=c1c2ccccc2nnn1CCO	-3.4	-2.0	1.1	-1.8	1.2	17.5
O=S(=O)(Nc1cccc(-c2cn3ccsc3n2)c1)c1ccc(F)cc1	4.7	0.7	32.2*	7.2	-0.6	14.3
COc1ccc(/C=C/C(=O)OCC(=O)NCCNC(=O)COC(=O)/C=C/c2ccc(OC)cc2)cc1	0.4	3.0	-0.7	1.6	0.6	-6.4
CCOC(=O)/C(C#N)=N/Nc1ccc(S(=O)(=O)N2CCc3ccccc32)cc1	-0.4	4.3	14.7	13.0	5.8	10.0
COc1cccc(N2CCN(S(=O)(=O)c3ccc4ccccc4c3)CC2)c1	3.2	.	.	5.3	.	4.0
COC(=O)[C@@]1(C)[C@H]2C(=O)N(C)C(=O)[C@H]2[C@H]2CN=C(SCc3ccc(Cl)cc3)N21	-1.8	.	4.3	29.1*	.	1.1
Cc1ccc(S(=O)(=O)N(CC(=O)c2ccc(Cl)cc2)C(=O)N2CCN(C)CC2)cc1	2.7	-1.9	-0.7	0.5	-0.9	-6.4
CCCCNC(=O)Oc1ccc(C(=O)N2c3ccccc3NC(=O)C2C)cc1 (centres undefined)	-11.1	8.4	-1.8	34.2*	4.5	4.0
COc1ccc(/C=C2/SC(=S)N(CCC(=O)O)C2=O)cc1	3.2	2.3	6.4	-0.1	3.4	10.3
SMILES	PAFAH2 inh	PME-1 primary	pPAFAH inh	PAFAH1B2 FP inh	Fam108B inh	PAFAH1B3 inh
CC(=O)c1c(C)[nH]c(C(=O)OCC(=O)N2CC(C)OC(C)C2)c1C (centres undefined)	5.2	-6.3	8.5	0.6	-1.5	-2.1
CCN(CC)S(=O)(=O)c1ccc(N2CCOCC2)c(NC(=O)c2ccc(=O)[nH]c2)c1	4.6	.	1.7	1.2	.	3.3
O=C(Nc1ccccc1)Nc1ncc([N+](=O)[O-])s1	8.5	.	.	3.6	.	-0.1
C[C@@H]1O[C@@H](OC2C(O)C(OCCc3ccc(O)c(O)c3)OC(CO)C2OC(=O)/C=C/c2ccc(O)c(O)c2)[C@H](O)[C@H](O)[C@H]1O (some centres undefined)	.	-2.9	46.1*	.	0.9	.
O=C(O/N=C1/CCCc2occc21)c1ccc(F)cc1	15.1	-2.1	10.0	5.7	0.5	4.6
Cc1ccc(S(=O)(=O)N2CCCCC2)cc1C(=O)OCC(=O)N1c2ccccc2NC(=O)C1(C)C	8.0	.	6.6	34.1*	.	6.1
COc1cc(/C=C(\C#N)c2nc3ccccc3s2)cc([N+](=O)[O-])c1O	54.7*	.	.	28.8*	.	42.3*
CCOC(=O)c1sc(NC(=O)CSc2nnc(C)s2)c(C(=O)OCC)c1C	-0.8	-10.2	-0.4	4.9	-4.2	0.1
Fc1cccc2sc(Nc3nc4cc5c(cc4s3)OCCO5)nc12	-6.4	66.8*	9.4	6.9	9.8	1.9
COc1ccc(-c2csc(/C(C#N)=C\c3ccc(O)c([N+](=O)[O-])c3)n2)cc1OC	7.7	15.1	12.0	2.5	10.2	6.4
CCCCCn1cnnc1SCC(=O)c1c(N)n(C2CC2)c(=O)[nH]c1=O	3.0	.	.	2.2	.	0.2
CC(C)(CNC(=O)Cc1ccc(Cl)cc1Cl)N1CCCCC1	-0.8	-4.1	0.0	4.6	0.2	6.5
COc1cc(/C=C/C(=O)OCC(=O)NCC2CCCCC2)ccc1O	87.6*	9.1	27.6*	3.8	.	-0.5
Cc1ccc(Nc2nc(-c3cccnc3)nc3ccccc23)cc1	-2.3	-18.8	-7.6	0.4	-12.1	3.3
CC1=C(SCc2ccccc2)C(=O)c2ccccc2C1=O	45.8*	.	.	22.5	.	48.4*
COCc1c(Br)c(C)nc(OCC(=O)N/N=C/c2cc(C)n(-c3ccc([N+](=O)[O-])cc3)c2C)c1C#N	1.0	6.3	2.9	3.1	4.8	-1.7
CC1CCCCC12NC(=O)N(CC(=O)N1CCN(c3ncccn3)CC1)C2=O (centres undefined)	1.9	-1.7	-3.4	5.7	.	7.5
CCOC(=O)N1CCN(S(=O)(=O)c2ccc(C(=O)NNc3nc4c(C)cc(C)cc4s3)cc2)CC1	.	4.1	32.1*	.	10.6	.
CC(=O)C[C@H](O)CC(=O)[C@H]1OC(=O)CCCCCCCCc2ccccc21	-5.8	.	-1.3	37.2*	.	-10.3
Cc1nnc(NCc2ccccc2)c2ccccc12	-2.5	-0.8	1.5	-2.5	-2.5	8.5
COC(=O)c1cc(S(=O)(=O)N2CCN(c3ccc(C(C)=O)cc3)CC2)cn1C	-1.5	4.3	5.0	1.5	-5.1	3.4
COc1ccc2c(c1)CCC/C2=N/OC(=O)c1ccccc1OC	-6.7	4.6	-0.1	0.4	0.9	12.3
O=C(OCc1c(Cl)cccc1Cl)c1ccncc1	-5.0	-6.0	27.1*	4.7	0.5	4.0
O=C(CN1CCN(S(=O)(=O)c2ccc(Br)s2)CC1)NC1CCCCC1	13.2	.	.	30.2*	.	7.7
Cc1ccc(NC(=O)c2cc(=O)c3ccccc3o2)cc1	3.1	-12.9	2.1	5.3	1.8	1.3

Screens (PubChem)
